“And” between values parts separate entries of the source, which are not always exact repeats. Identical values can stand only once. Hit rate of the full screen: of about 5,500 compounds, about 2,000 (36%) were called active. Not shown: some 18% with an inconclusive outcome. No stated cut-off is given here; in the data, active means normalized growth mostly below about 0.91 (no sharp cut-off); inconclusive means no clear call, values can overlap the other calls; inactive means mostly above about 0.92. The list shows a part of the results.
Experiment: chemical genetic growth profiling, strain panel (AID 1159580);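 further: tested at 20 µM; growth read once vehicle control cultures reached saturation at 30 °C; 1 = growth at the plate median or of vehicle wells; lower values mean less growth of the strain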
Conditions: growth OD

Measured: normalized growth

CC(C)(C)NCC(O)c1cc(O)cc(O)c1 (stereo not drawn)
inactive: S. cerevisiae deletion strains, locus YKL009W, strain mrt4, active compounds read low 0.961 | S. cerevisiae deletion strains, locus YKL068W, active compounds read low 0.975 | S. cerevisiae deletion strains, locus YKL085W, strain MDH1 (second series), active compounds read low 0.967 | S. cerevisiae deletion strains, locus YKL085W, strain MDH1, active compounds read low 0.967 | S. cerevisiae deletion strains, locus YKL160W, strain elf1, active compounds read low 0.934 | S. cerevisiae deletion strains, locus YKL190W, strain CNB1, active compounds read low 0.994 | S. cerevisiae deletion strains, locus YKR001C, strain vps1, active compounds read low 0.994 | S. cerevisiae deletion strains, locus YKR026C, strain gcn3, active compounds read low 0.983 | S. cerevisiae deletion strains, locus YKR091W, strain srl3, active compounds read low 0.978 | S. cerevisiae deletion strains, locus YLL001W, strain dnm1, active compounds read low 1 | S. cerevisiae deletion strains, locus YLL026W, active compounds read low 0.984 | S. cerevisiae deletion strains, locus YLL041C, strain sdh2, active compounds read low 0.993 | S. cerevisiae deletion strains, locus YLR027C, strain aat2, active compounds read low 0.987 | S. cerevisiae deletion strains, locus YLR039C, strain RIC1, active compounds read low 0.978 | S. cerevisiae deletion strains, locus YLR058C, strain SHM2, active compounds read low 0.987 | S. cerevisiae deletion strains, locus YLR102C, strain apc9, active compounds read low 0.982 | S. cerevisiae deletion strains, locus YLR113W, strain HOG1, active compounds read low 0.981 | S. cerevisiae deletion strains, locus YLR221C, strain rsa3, active compounds read low 1.01 | S. cerevisiae deletion strains, locus YLR258W, strain gsy2, active compounds read low 0.993 | S. cerevisiae deletion strains, locus YLR262C, strain YPT6 (second series), active compounds read low 1 | S. cerevisiae deletion strains, locus YLR262C, strain YPT6, active compounds read low 0.979 | S. cerevisiae deletion strains, locus YLR268W, strain sec22, active compounds read low 0.951 | S. cerevisiae deletion strains, locus YLR320W, strain mms22, active compounds read low 0.981 | S. cerevisiae deletion strains, locus YLR330W, strain CHS5, active compounds read low 0.976 | S. cerevisiae deletion strains, locus YLR342W, strain FKS1 (second series), active compounds read low 0.99 | S. cerevisiae deletion strains, locus YLR342W, strain FKS1, active compounds read low 0.991 | S. cerevisiae deletion strains, locus YLR357W, strain rsc2, active compounds read low 0.967 | S. cerevisiae deletion strains, locus YLR370C, strain arc18, active compounds read low 0.975 | S. cerevisiae deletion strains, locus YLR371W, strain rom2, active compounds read low 0.964 | S. cerevisiae deletion strains, locus YLR384C, strain iki3, active compounds read low 0.988 | S. cerevisiae deletion strains, locus YLR418C, strain cdc73, active compounds read low 0.996 | S. cerevisiae deletion strains, locus YML016C, strain PPZ1, active compounds read low 0.992 | S. cerevisiae deletion strains, locus YML032C, strain rad52, active compounds read low 0.99 | S. cerevisiae deletion strains, locus YML120C, strain ndi1, active compounds read low 0.967 | S. cerevisiae deletion strains, locus YML124C, strain tub3, active compounds read low 0.983 | S. cerevisiae deletion strains, locus YMR058W, strain fet3, active compounds read low 1 | S. cerevisiae deletion strains, locus YMR078C, strain ctf18, active compounds read low 0.976 | S. cerevisiae deletion strains, locus YMR125W, strain sto1, active compounds read low 0.959 | S. cerevisiae deletion strains, locus YMR129W, active compounds read low 0.969 | S. cerevisiae deletion strains, locus YMR205C, strain PFK2, active compounds read low 0.984 | S. cerevisiae deletion strains, locus YMR223W, strain ubp8, active compounds read low 1.02 | S. cerevisiae deletion strains, locus YMR231W, strain pep5, active compounds read low 0.98 | S. cerevisiae deletion strains, locus YMR263W, strain SAP30, active compounds read low 0.984 | S. cerevisiae deletion strains, locus YMR307W, strain GAS1, active compounds read low 1.04 and 0.986 | S. cerevisiae deletion strains, locus YNL067W, strain RPL9B, active compounds read low 0.985 | S. cerevisiae deletion strains, locus YNL071W, strain lat1, active compounds read low 0.995 | S. cerevisiae deletion strains, locus YNL128W, strain TEP1, active compounds read low 1.01 | S. cerevisiae deletion strains, locus YNL175C, strain NOP13, active compounds read low 0.995 | S. cerevisiae deletion strains, locus YNL183C, strain NPR1, active compounds read low 0.943 | S. cerevisiae deletion strains, locus YNL197C, strain WHI3, active compounds read low 1 | S. cerevisiae deletion strains, locus YNL209W, strain ssb2, active compounds read low 0.989 | S. cerevisiae deletion strains, locus YNL224C, strain SQS1, active compounds read low 1.01 | S. cerevisiae deletion strains, locus YNL233W, strain BNI4, active compounds read low 0.993 | S. cerevisiae deletion strains, locus YNL248C, strain rpa49, active compounds read low 0.923 | S. cerevisiae deletion strains, locus YNL271C, strain bni1, active compounds read low 0.985 | S. cerevisiae deletion strains, locus YNL298W, strain CLA4, active compounds read low 0.979 | S. cerevisiae deletion strains, locus YNL307C, strain MCK1, active compounds read low 0.975 | S. cerevisiae deletion strains, locus YNL322C, strain KRE1 (second series), active compounds read low 0.953 | S. cerevisiae deletion strains, locus YNL322C, strain KRE1, active compounds read low 0.979 | S. cerevisiae deletion strains, locus YNR049C, strain mso1, active compounds read low 0.983 | S. cerevisiae deletion strains, locus YNR052C, strain pop2, active compounds read low 0.983 | S. cerevisiae deletion strains, locus YOL006C, strain TOP1, active compounds read low 1.06 | S. cerevisiae deletion strains, locus YOL012C, strain htz1 0.966 | S. cerevisiae deletion strains, locus YOL147C, strain pex11, active compounds read low 0.969 | S. cerevisiae deletion strains, locus YOR001W, strain rrp6, active compounds read low 1.01 | S. cerevisiae deletion strains, locus YOR061W, strain CKA2, active compounds read low 1 | S. cerevisiae deletion strains, locus YOR069W, strain VPS5, active compounds read low 0.986 | S. cerevisiae deletion strains, locus YOR070C, strain gyp1, active compounds read low 0.986 | S. cerevisiae deletion strains, locus YOR080W, strain dia2, active compounds read low 0.996 | S. cerevisiae deletion strains, locus YOR083W, strain WHI5 (second series), active compounds read low 0.987 | S. cerevisiae deletion strains, locus YOR083W, strain WHI5, active compounds read low 0.908 | S. cerevisiae deletion strains, locus YOR106W, strain vam3, active compounds read low 0.933 | S. cerevisiae deletion strains, locus YOR136W, strain idh2, active compounds read low 0.992 | S. cerevisiae deletion strains, locus YOR144C, strain elg1, active compounds read low 0.989 | S. cerevisiae deletion strains, locus YOR184W, strain ser1, active compounds read low 0.991 | S. cerevisiae deletion strains, locus YOR231W, strain MKK1, active compounds read low 1.01 | S. cerevisiae deletion strains, locus YOR265W, strain rbl2, active compounds read low 0.992 | S. cerevisiae deletion strains, locus YOR270C, strain vph1, active compounds read low 0.932 | S. cerevisiae deletion strains, locus YOR290C, strain snf2, active compounds read low 0.967 | S. cerevisiae deletion strains, locus YOR316C, strain cot1, active compounds read low 0.982 | S. cerevisiae deletion strains, locus YPL051W, strain arl3, active compounds read low 0.968 | S. cerevisiae deletion strains, locus YPL055C, strain LGE1, active compounds read low 1.01 and 0.983 | S. cerevisiae deletion strains, locus YPL078C, strain atp4, active compounds read low 0.944 | S. cerevisiae deletion strains, locus YPL106C, strain sse1, active compounds read low 0.97 | S. cerevisiae deletion strains, locus YPL240C, strain hsp82, active compounds read low 1.01 | S. cerevisiae deletion strains, locus YPL241C, strain CIN2, active compounds read low 0.987 | S. cerevisiae deletion strains, locus YPL256C, strain CLN2, active compounds read low 0.959 | S. cerevisiae deletion strains, locus YPR119W, strain clb2, active compounds read low 0.975 | S. cerevisiae deletion strains, locus YPR141C, strain kar3, active compounds read low 0.976 | S. cerevisiae deletion strains, locus YPR163C, strain tif3, active compounds read low 0.978 | S. cerevisiae deletion strains, locus YPR167C, strain met16, active compounds read low 0.974 | S. cerevisiae deletion strains, strain wtn01, active compounds read low 0.99 | S. cerevisiae strains, strain wild type, active compounds read low 0.993
